Measured values reported in PubChem BioAssay.
The source made the active and inactive calls.

What was measured:
[1] = tested on: PRMT1 (protein arginine N-methyltransferase 1); assay: small molecules binding arginine methyltransferase PRMT1 – biochemical, small-molecule microarray, 635 nm fluorescence, primary screen (AID 1088); conditions: higher = more signal;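 also: binding of Prmt1 protein to compounds spotted on small-molecule microarray slides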
[2] = growth effects on S. cerevisiae YJM789 – YJM789 clinical isolate, OD600, 24 h, basal, primary screen (AID 1089); conditions: higher = more signal, called active from +8 up or from −8 down;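 also: growth of clinical yeast isolate S. cerevisiae YJM 789 seeded 1000 cells per well; test concentration not given here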
[3] = S. pombe growth modifiers, basal conditions – strain 972, OD600, 24 h, no modulator, primary screen (AID 1090);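 also: basal condition with compound alone and no growth modifier present; test concentration not given here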; conditions: S. pombe 972 growth, higher = more signal, called active from +8 up or from −8 down
[4] = budding yeast growth modifiers under rapamycin – strain BY4716, OD600, 96 h, primary screen (AID 1091); also: test concentration not given here; conditions: S. cerevisiae BY4716 + rapamycin, higher = more signal, called active from +8 up or from −8 down
[5] = target: Torsin-1A-interacting protein 2 (Homo sapiens) (UniProt Q8NFQ8); assay: small molecules binding lysate-expressed LULL1 – cell lysate, human LULL1 lysate, 635/667 nm fluorescence, primary screen (AID 1092); conditions: small-molecule microarray, hLULL1 lysate binding, 635 nm fluorescence; higher = more signal;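 also: probe is lysate of COS7 cells overexpressing human LULL1; score merges per-feature 667 nm fluorescence with signal-to-noise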
[6] = optical density change of DRC41 E. coli – strain DRC41, OD650, 24 h, E. coli filamentation project, primary screen (AID 1093);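 also: MC1000 strain lacking acrAB efflux and sulA so SOS filamentation is blocked; test concentration not given here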; conditions: E. coli DRC41 growth, higher = more signal, called active from +8 up or from −8 down
[7] = probe aLefty2 binding to arrayed compounds – biochemical, biotinylated probe, 635/667 nm fluorescence, primary screen (AID 1094); conditions: small-molecule microarray, higher = more signal;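 also: score merges spot fluorescence near 667 nm with spot signal-to-noise ratio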
[8] = tested on: Noggin (protein binding on small-molecule microarray); assay: small molecules binding Noggin protein – biochemical, 635/667 nm fluorescence, primary screen (AID 1095); conditions: 635 nm fluorescence, higher = more signal;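 also: score merges 667 nm feature fluorescence with signal to noise over triplicate slides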
[9] = target: Neurogenic locus notch homolog protein 3 (Homo sapiens) (UniProt Q9UM47); assay: small molecules binding NOTCH3 protein – biochemical, 635/667 nm fluorescence, primary screen (AID 1096); conditions: small-molecule microarray, 635 nm fluorescence, higher = more signal
[10] = probe aEGFR binding to arrayed compounds – biochemical, biotinylated probe, 635/667 nm fluorescence, primary screen (AID 1097); conditions: small-molecule microarray, higher = more signal;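 also: probe is a biotinylated anti-EGFR antibody binding compounds printed on slides; score combines fluorescence near 667 nm and signal to noise of each spot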

Chain of Neurogenic locus notch homolog protein 3 (Homo sapiens) (Q9UM47 whole entry, looked up): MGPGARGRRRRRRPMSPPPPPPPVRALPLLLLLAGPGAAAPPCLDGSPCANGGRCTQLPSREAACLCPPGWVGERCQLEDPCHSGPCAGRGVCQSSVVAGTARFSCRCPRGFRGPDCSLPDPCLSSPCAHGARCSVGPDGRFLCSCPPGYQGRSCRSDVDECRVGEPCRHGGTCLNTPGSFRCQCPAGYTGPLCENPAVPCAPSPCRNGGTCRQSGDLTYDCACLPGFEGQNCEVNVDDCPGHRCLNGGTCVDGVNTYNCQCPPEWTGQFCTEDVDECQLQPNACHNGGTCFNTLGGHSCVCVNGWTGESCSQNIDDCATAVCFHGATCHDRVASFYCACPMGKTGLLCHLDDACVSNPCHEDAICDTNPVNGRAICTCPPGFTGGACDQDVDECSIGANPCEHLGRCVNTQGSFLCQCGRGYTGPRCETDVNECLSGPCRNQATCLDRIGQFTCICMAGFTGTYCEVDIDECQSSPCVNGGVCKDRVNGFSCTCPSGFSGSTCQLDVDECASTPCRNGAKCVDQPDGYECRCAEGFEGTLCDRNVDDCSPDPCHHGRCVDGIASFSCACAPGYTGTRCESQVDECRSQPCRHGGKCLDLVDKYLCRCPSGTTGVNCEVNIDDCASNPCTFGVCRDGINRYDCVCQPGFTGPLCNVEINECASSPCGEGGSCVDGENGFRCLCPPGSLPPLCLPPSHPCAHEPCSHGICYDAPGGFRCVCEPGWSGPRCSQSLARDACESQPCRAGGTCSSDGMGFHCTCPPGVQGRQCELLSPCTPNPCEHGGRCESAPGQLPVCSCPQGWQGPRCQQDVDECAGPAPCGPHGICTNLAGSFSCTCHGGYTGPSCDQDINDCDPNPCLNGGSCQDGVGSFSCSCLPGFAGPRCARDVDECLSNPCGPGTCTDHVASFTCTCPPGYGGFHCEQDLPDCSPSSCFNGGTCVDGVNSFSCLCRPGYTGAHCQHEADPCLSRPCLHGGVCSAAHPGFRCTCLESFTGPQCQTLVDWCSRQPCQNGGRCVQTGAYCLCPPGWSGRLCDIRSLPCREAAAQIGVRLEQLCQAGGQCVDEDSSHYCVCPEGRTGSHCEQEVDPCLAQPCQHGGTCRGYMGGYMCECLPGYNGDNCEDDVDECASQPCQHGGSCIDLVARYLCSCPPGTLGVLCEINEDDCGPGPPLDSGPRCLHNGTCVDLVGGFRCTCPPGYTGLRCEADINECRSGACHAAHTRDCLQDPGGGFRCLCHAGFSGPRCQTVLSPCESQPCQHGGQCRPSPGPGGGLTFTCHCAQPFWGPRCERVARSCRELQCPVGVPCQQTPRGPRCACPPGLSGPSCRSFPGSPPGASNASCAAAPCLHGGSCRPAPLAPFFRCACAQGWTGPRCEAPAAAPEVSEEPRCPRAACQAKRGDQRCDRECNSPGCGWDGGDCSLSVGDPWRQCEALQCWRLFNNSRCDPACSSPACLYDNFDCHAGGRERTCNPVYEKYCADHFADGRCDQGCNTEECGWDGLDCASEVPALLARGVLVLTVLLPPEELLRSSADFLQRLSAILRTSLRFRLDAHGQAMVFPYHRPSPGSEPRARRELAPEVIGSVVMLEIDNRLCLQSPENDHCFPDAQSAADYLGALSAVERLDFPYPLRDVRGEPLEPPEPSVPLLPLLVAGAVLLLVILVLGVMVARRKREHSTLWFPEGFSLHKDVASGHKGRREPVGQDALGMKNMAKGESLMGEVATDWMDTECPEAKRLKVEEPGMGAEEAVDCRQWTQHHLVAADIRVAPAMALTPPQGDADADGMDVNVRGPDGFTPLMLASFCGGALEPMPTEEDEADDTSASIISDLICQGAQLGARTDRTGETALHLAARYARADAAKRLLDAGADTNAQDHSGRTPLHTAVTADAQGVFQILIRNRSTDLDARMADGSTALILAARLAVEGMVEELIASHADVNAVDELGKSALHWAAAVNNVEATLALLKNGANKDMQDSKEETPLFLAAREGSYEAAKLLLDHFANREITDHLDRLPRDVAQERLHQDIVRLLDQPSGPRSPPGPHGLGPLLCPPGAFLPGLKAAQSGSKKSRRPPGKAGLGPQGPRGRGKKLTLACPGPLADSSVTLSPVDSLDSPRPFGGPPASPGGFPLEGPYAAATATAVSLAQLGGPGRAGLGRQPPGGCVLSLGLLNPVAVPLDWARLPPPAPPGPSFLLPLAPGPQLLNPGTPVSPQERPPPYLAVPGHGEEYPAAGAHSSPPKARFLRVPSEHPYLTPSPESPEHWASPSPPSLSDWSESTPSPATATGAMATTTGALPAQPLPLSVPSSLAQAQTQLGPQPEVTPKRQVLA
Chain of Torsin-1A-interacting protein 2 (Homo sapiens) (Q8NFQ8 whole entry, looked up): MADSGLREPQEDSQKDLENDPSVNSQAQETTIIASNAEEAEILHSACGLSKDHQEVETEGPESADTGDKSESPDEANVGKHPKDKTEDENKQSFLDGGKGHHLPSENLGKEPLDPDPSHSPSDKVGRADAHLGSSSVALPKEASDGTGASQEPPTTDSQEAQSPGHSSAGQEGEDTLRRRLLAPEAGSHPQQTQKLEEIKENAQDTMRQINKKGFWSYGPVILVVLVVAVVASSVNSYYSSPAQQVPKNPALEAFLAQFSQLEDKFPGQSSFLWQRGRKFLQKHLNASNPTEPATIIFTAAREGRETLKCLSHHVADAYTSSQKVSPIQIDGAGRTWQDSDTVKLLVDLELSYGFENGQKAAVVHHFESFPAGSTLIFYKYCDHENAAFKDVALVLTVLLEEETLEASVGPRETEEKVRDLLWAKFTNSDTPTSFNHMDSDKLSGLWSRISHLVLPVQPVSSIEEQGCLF

Row | SMILES | composite z-score [1] | z-score [2] | z-score [3] | z-score [4] | composite z-score [5] | z-score [6] | composite z-score [7] | composite z-score [8] | composite z-score [9] | composite z-score [10]
1 | C=CCC(OC(C)=O)[C@@H]1[C@@H](N(Cc2cccc3ccccc23)C(=O)c2ccc(-c3ccccc3)cc2)c2cc(OCCCO)ccc2N1C(=O)c1ccc2ccccc2c1 (stereo not given in full) | 0.833 | -0.226 (inactive) | 0.435 (inactive) | 0.009 (inactive) | 1.76 | -0.601 (inactive) | -0.0174 | 0.251 | 0.643 | -0.0578
2 | COc1cc(Br)cc(C(O)C2C=CC3C(=O)N(C)C(=O)C3N2N2CCCCC2)c1OC (stereo not given) | -0.962 | 0.733 (inactive) | 1.13 (inactive) | 1.73 (inactive) | 1.49 | -1.54 (inactive) | 0.118 | -1.27 | -0.702 | 0.0122
3 | C=C(COC)/C(=C/C[C@H](OC(C)=O)c1ccc(CO)o1)c1cc(C(=O)OC)ccc1OC | 0.404 | 0.517 (inactive) | -0.131 (inactive) | 0.0604 (inactive) | 1.67 | 0.796 (inactive) | -0.142 | 0.493 | 0.217 | -0.284
4 | COCCOC(=O)N1C(=O)[C@@]2(c3cc(C#CC4(O)CCCCCC4)ccc31)[C@H](c1ccc(OCCO)cc1)N1[C@H](c3ccccc3)[C@H](c3ccccc3)OC(=O)[C@H]1[C@@H]2C(=O)N1CCN(c2ncccn2)CC1 | 1.56 | 2.64 (inactive) | 2.26 (inactive) | 6.24 (inactive) | 2.69 | 0.0846 (inactive) | -0.136 | 1.67 | 1.08 | -0.108
5 | CCCC[C@@H]1C[C@H]1[C@@H](NC(=O)c1cccs1)c1ccc(-c2ccccc2)cc1 | 0.464 | 0.227 (inactive) | -3.7 (inactive) | -1.24 (inactive) | 1.09 | -0.692 (inactive) | -0.121 | 0.692 | 0.428 | -0.0688
6 | C=CC[C@]1(C(=O)NCc2ccccc2)N=C(c2ccc(OCCCO)cc2)O[C@H]1c1ccccc1N=[N+]=[N-] | 1.22 | -1.33 (inactive) | 0.0342 (inactive) | 0.511 (inactive) | 3.24 | 0.73 (inactive) | 0.17 | 0.0073 | 1.11 | 0.0968
7 | O=C(CS)NCCCCCCNC(=O)[C@@H]1C[C@@H]2C(=O)N[C@@H](Cc3ccccc3)C(=O)N2[C@@H]1c1cccc(OCCO)c1 | 1.54 | -0.485 (inactive) | 0.279 (inactive) | 0.211 (inactive) | 2.92 | -1.21 (inactive) | 0.0747 | 0.988 | 1.04 | 0.122
8 | COC(=O)C(CC#Cc1ccc2c(c1)[C@]1(C(=O)N2)[C@H](C(=O)Nc2nc3ccccc3s2)[C@H]2C(=O)O[C@H](c3ccccc3)[C@H](c3ccccc3)N2[C@@H]1c1ccccc1OCCO)C(=O)OC | 1.55 | 1.35 (inactive) | 1.12 (inactive) | 1.39 (inactive) | 2.69 | -0.404 (inactive) | 0.0293 | 0.485 | 1.08 | -0.0244
9 | CC(C)N1C(=O)[C@@]2(Cc3ccccc31)c1ccccc1C(=O)N(Cc1ccccc1Cl)[C@H]2c1ccc(CO)cc1 | 0.477 | -1.05 (inactive) | -1.17 (inactive) | -2.86 (inactive) | -0.203 | -1.25 (inactive) | -0.153 | -0.665 | -0.942 | -0.152
10 | COCCOC(=O)N1C(=O)[C@@]2(c3cc(C#CCC(C(=O)OC)C(=O)OC)ccc31)[C@H](c1ccccc1OCCO)N1[C@H](c3ccccc3)[C@H](c3ccccc3)OC(=O)[C@H]1[C@@H]2C(=O)NC[C@H](O)c1ccccc1 | 1.54 | 1.78 (inactive) | 2.17 (inactive) | 5.84 (inactive) | 2.32 | -0.036 (inactive) | 0.032 | 1.62 | 1.05 | 0.379
11 | CNS(=O)(=O)c1ccc(C)cc1 | 1.14 | -2.29 (inactive) | -2.38 (inactive) | -0.719 (inactive) | 0.283 | 2.55 (inactive) | -0.165 | 1.19 | 0.629 | -0.101
12 | CCCC[C@H]1OB(O)C[C@H]2C1=C(COC)Cn1c(=O)n(-c3ccccc3)c(=O)n12 | 0.601 | 0.461 (inactive) | 0.19 (inactive) | -0.386 (inactive) | 0.814 | 0.498 (inactive) | -0.208 | 0.0562 | 0.121 | -0.137
13 | [N-]=[N+]=Nc1ccccc1[C@H]1OC(c2ccc(OCCCO)cc2)=N[C@@]1(CCS(=O)(=O)c1ccccc1)C(N)=O | 1.01 | -0.268 (inactive) | -2.33 (inactive) | 0.372 (inactive) | 2.56 | 1.36 (inactive) | 0.24 | -0.194 | 0.42 | 0.401
14 | C=C[C@H](CO)NS(=O)(=O)c1ccc(Br)cc1 | -0.0224 | 0.198 (inactive) | -1.53 (inactive) | -0.135 (inactive) | 0.676 | 1.29 (inactive) | 0.0467 | 0.19 | -0.342 | -0.0302
15 | COc1cc(NN2C(C(O)c3ccco3)C=CC3C(=O)N(c4ccccc4)C(=O)C32)cc(OC)c1OC (stereo not given) | 0.216 | 0.602 (inactive) | 0.0991 (inactive) | -0.234 (inactive) | 2.41 | -1.18 (inactive) | -0.2 | 0.0945 | 0.703 | -0.0688
16 | CN1C(=O)C2C=CC(C(O)c3ccccc3)N(N(c3ccccc3)c3ccccc3)C2C1=O (stereo not given) | -0.124 | 0.0175 (inactive) | 0.808 (inactive) | 0.495 (inactive) | 0.317 | -0.642 (inactive) | 0.603 | 0.141 | 0.422 | -0.0668
17 | [N-]=[N+]=NCc1ccccc1C[C@]1(C(=O)N2CCCCC2)N=C(c2ccc(OCCCO)cc2)O[C@H]1c1ccccc1N=[N+]=[N-] | 1.57 | -0.912 (inactive) | -0.371 (inactive) | 6.08 (inactive) | 3.09 | -0.442 (inactive) | 0.202 | -0.112 | 1.07 | 0.262
18 | COc1ccc([Si](C)(C)[C@@H]2[C@@H](CCO)O[C@]3(C(=O)N(Cc4ccc(N(C=O)c5ccccc5)cc4)c4ccccc43)[C@H]2C)cc1 | 0.883 | 1.47 (inactive) | 0.552 (inactive) | 25.3 (active) | 0.758 | 0.0689 (inactive) | 0.122 | 0.445 | 0.332 | -0.0466
19 | C=CCOC(=O)[C@H]1[C@@H]2C(=O)O[C@@H](c3ccccc3)[C@@H](c3ccccc3)N2[C@@H](c2ccc(OCCOC(=O)[C@H]3C[C@H]4C(=O)N[C@@H](CCCCNC(C)=O)C(=O)N4[C@H]3c3ccc(O)cc3)cc2)[C@]12C(=O)Nc1ccc(I)cc12 | 1.57 | 1.12 (inactive) | -2.33 (inactive) | 1.75 (inactive) | 1.81 | -2.07 (inactive) | -0.0566 | 1.5 | 1.07 | -0.0088
20 | COC(=O)c1c(CC[C@@H](CO)NC(=O)NCCn2cc(C3(O)CCCC3)nn2)oc(C(C)=O)c1C(=O)OC | 0.463 | -0.539 (inactive) | -0.263 (inactive) | -0.0147 (inactive) | 3.24 | -0.918 (inactive) | -0.23 | 0.0587 | -0.33 | -0.0778
21 | CN(C)CCCC[C@@H]1NC(=O)[C@@H]2C[C@H](C(=O)NCCCCCCN)[C@H](c3cccc(OCCO)c3)N2C1=O | 1.53 | -0.968 (inactive) | -4.9 (inactive) | -0.883 (inactive) | 3.25 | 0.26 (inactive) | 1.03 | 0.612 | 0.395 | 0.54
22 | CCCC[C@@H]1C[C@H]1[C@@H](NC(=O)C(C)(C)C)c1ccc(C(F)(F)F)cc1 | 0.648 | 0.213 (inactive) | -2.71 (inactive) | 0.329 (inactive) | 0.918 | -1.67 (inactive) | 0.0823 | -1.46 | -0.434 | -0.236
23 | Cc1ccc(S[C@]2(C(=O)NC3CC3)CC(=O)N(Cc3ccccc3)[C@@H]2c2ccc(CO)cc2I)cc1 | 1.23 | 0.0136 (inactive) | -3.59 (inactive) | 0.0377 (inactive) | 2.35 | 0.45 (inactive) | -0.012 | -0.809 | -0.738 | -0.286
24 | O=C(NCCO)C1=C[C@H](Oc2ccccc2I)[C@@H](O)[C@H](N(Cc2ccco2)C(=O)Cc2ccccc2)C1 | -0.0355 | 0.528 (inactive) | 0.0689 (inactive) | 0.279 (inactive) | -0.298 | -0.546 (inactive) | -0.0279 | 0.535 | 0.271 | -0.0767
25 | Cc1nc2cc(Br)ccc2c(=O)o1 | 0.648 | -0.764 (inactive) | 0.597 (inactive) | -1.07 (inactive) | 1.27 | -1.07 (inactive) | -0.082 | 0.198 | 1.04 | 0.104
26 | O=C1C[C@]2(c3ccc([N+](=O)[O-])cc3)C(=O)N(CC(F)(F)F)c3cc(CO)ccc3[C@H]2N1C1CCCCC1 | 0.137 | 0.926 (inactive) | -0.378 (inactive) | -1.03 (inactive) | -0.0451 | 0.685 (inactive) | -0.216 | -0.425 | -1.41 | -0.201
27 | C=CC1(C(=O)OC)CC=C(C(=O)OC)CC1 (stereo not given) | 0.911 | -1.64 (inactive) | 0.358 (inactive) | -0.624 (inactive) | 0.531 | -0.487 (inactive) | -0.0449 | 0.533 | 0.57 | 0.0413
28 | O=C1N[C@@H](Cc2ccccc2)C(=O)N2[C@@H]1C[C@@H](C(=O)O)[C@H]2c1cccc(OCCO)c1 | 1.56 | 0.809 (inactive) | -0.66 (inactive) | -0.276 (inactive) | 1.06 | 1.18 (inactive) | -0.0206 | 1.43 | 0.611 | -0.071
29 | COC(=O)[C@@]1(Cc2ccc(OC)cc2)[C@H]2c3cc(C(=O)N(C)C)n(CCc4ccccn4)c3C[C@H]2CN1C(=O)c1ccccc1 | -0.663 | 0.735 (inactive) | 1.55 (inactive) | 2.81 (inactive) | 2.5 | -0.901 (inactive) | 1.09 | -0.307 | 0.0532 | 0.865
30 | C=CCOC(=O)[C@H]1[C@@H]2C(=O)O[C@@H](c3ccccc3)[C@@H](c3ccccc3)N2[C@@H](c2ccc(OCCOC(=O)[C@@H]3C[C@@H]4C(=O)N[C@@H](CC(C)C)C(=O)N4[C@@H]3c3ccc(O)cc3)cc2)[C@]12C(=O)Nc1ccccc12 | 1.53 | 0.963 (inactive) | 1.32 (inactive) | 4.11 (inactive) | 3.2 | 0.703 (inactive) | 0.115 | 1.49 | 1.1 | 0.0195
